Assay results taken from PubChem BioAssay (NCI).
Compounds without any hit were thinned out: in the full panel of roughly 79,000, 15% have a hit. The source made the active and inactive calls. Rule as the data show it: active = growth inhibition above about 70%; inactive = the rest.

How the values were obtained:
[1] = NCI Yeast Anticancer Drug Screen. Data for the rad50 strain (AID 155);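 also: 0% = growth of vehicle-only cultures of the same strain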; details: S. cerevisiae rad50 strain growth inhibition; at 50.0 µM; hits give high values
Method in brief: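 A DNA repair-deficient yeast mutant serves as the test organism; compound-induced growth inhibition is calculated against vehicle-treated cells.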

[2] = NCI Yeast Anticancer Drug Screen. Data for the mec2-1 strain (AID 157); details: S. cerevisiae mec2-1 strain, at 50.0 µM, hits give high values
Method in brief: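 Compounds were applied to mec2-1 yeast cells. Their growth was then compared with that of vehicle-treated cultures to give growth inhibition.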

[3] = NCI Yeast Anticancer Drug Screen. Data for the sgs1 mgt1 strain (AID 161);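 also: 0% = growth of cultures given vehicle only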; details: S. cerevisiae sgs1 mgt1 strain, at 50.0 µM, hits give high values
Method in brief: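 Growth of a repair-deficient yeast mutant was monitored after compound treatment and expressed as inhibition relative to vehicle-treated cultures.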

[4] = NCI Yeast Anticancer Drug Screen. Data for the cln2 rad14 strain (AID 165);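 also: 0% = growth equal to vehicle treated cultures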; details: S. cerevisiae cln2 rad14 strain, at 50.0 µM, hits give high values
Method in brief: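 Strain: cln2 rad14 yeast, altered in cell cycle control and DNA damage repair. Read-out: growth inhibition vs vehicle.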

[5] = NCI Yeast Anticancer Drug Screen. Data for the bub3 strain (AID 167); details: S. cerevisiae bub3 mutant strain, at 50.0 µM, hits give high values
Method in brief: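 Inhibition values come from growth of compound-treated mutant yeast normalised to vehicle-treated controls.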

[6] = NCI Yeast Anticancer Drug Screen. Data for the mlh1 rad18 strain (AID 175); details: S. cerevisiae mlh1 rad18 strain growth inhibition; at 50.0 µM; hits give high values
Method in brief: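 A repair-deficient yeast strain is exposed to test compound, and growth is scored relative to vehicle-treated controls.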

Measured: growth inhibition

O=C1OC(=O)C2C1N=NC2(c1ccccc1)c1ccccc1 (configuration not stated)
inactive: [1] 47.3% | [2] 26% | [3] 22.1% | [4] -19.3% | [5] -1.15% | [6] 39.8%

O=C1OC(/C=C/c2ccccc2)=NC/1=C\c1ccccc1O
inactive: [1] 16.1% | [2] 8.6% | [3] 20% | [4] 23.4% | [5] 0.7% | [6] 6.6%

CCc1cccc(C(C)C)c1NC(=O)C(=O)C1C(=O)Nc2ccccc2S1=O (configuration not stated)
inactive: [1] -3.95% | [2] -13.6% | [3] -16.9% | [4] -11.2% | [5] 2.4% | [6] -29.1%

CCC(Nc1nncs1)Nc1nncs1
inactive: [1] -21.9% | [2] 22.6% | [3] 2.2% | [4] -20.9% | [5] 2.95% | [6] -3%

COc1ccc2c(c1)CCCN1CCc3cc(OC)c(OC)cc3C21 (configuration not stated)
inactive: [1] 21.1% | [2] 60.8% | [3] -21.3% | [4] -8.85% | [5] 4.5% | [6] -17.7%

COc1ccc(C=O)c(Br)c1O
inactive: [1] -0.65% | [2] -6.85% | [3] -14.2% | [4] 22.4% | [5] -12.3% | [6] -16.9%

C=CCCCC(C#N)c1ccc2c(c1)OCO2 (configuration not stated)
inactive: [1] -3.25% | [2] -14.2% | [3] -4.85% | [4] -82% | [5] -40.6% | [6] -15.2%

O=C(Cn1ccnc1[N+](=O)[O-])c1ccc(F)cc1
inactive: [1] 62.8% | [2] -13.9% | [3] 33.9% | [4] 4.6% | [5] -9.9% | [6] 13.3%

Cc1ccc(NC(=O)c2ccccc2N)cc1
inactive: [1] -0.9% | [2] -8.5% | [3] -0.95% | [4] -16.8% | [5] -12.4% | [6] 18%

CN(C)C(=N/O)/C(=N\O)N(C)C
inactive: [1] -5.05% | [2] -25% | [3] -23.1% | [4] -6.35% | [5] -23.8% | [6] -0.2%

CC(=O)SC12CCCN1C(=O)C1(SC(C)=O)CCCN1C2=O (configuration not stated)
inactive: [1] 40.5% | [2] 26.4% | [3] 45.2% | [4] -28.9% | [5] 3.3% | [6] 37%

C[N+]1(C)N=C([O-])N(c2ccccc2F)C1=O
inactive: [1] 7.15% | [2] -7.35% | [3] 2.7% | [4] -17.1% | [5] -2.15% | [6] -0.7%

CCOC(=O)NC(Nc1cccc(C(F)(F)F)c1)(C(F)(F)F)C(F)(F)F
inactive: [1] 1.45% | [2] -10.3% | [3] -38.5% | [4] 7.7% | [5] -15.6% | [6] -3.3%

COc1cc(C(c2cc3c(cc2O)OCO3)n2ccnc2)cc(OC)c1OC (configuration not stated)
inactive: [1] -15.2% | [2] 1.6% | [3] -13.1% | [4] 8.75% | [5] 2.9% | [6] 13.1%

Cc1ccccc1C(C#N)/C(=N/NC(N)=S)C(=O)Nc1c(C)cccc1C (configuration not stated)
inactive: [1] -36.5% | [2] -27.7% | [3] 2.5% | [4] -12.4% | [5] -17.2% | [6] -31.1%

CCCC1(C)OCC(C)(C)CO1
inactive: [1] -1.05% | [2] 2.45% | [3] -13.3% | [4] -28.8% | [5] 3.85% | [6] 1.9%

COC1=C(N=[N+]=[N-])C(=O)c2ccccc2C1=O
inactive: [1] 38% | [2] 8.95% | [3] 7.25% | [4] -34.2% | [5] -6.8% | [6] 16.1%

CCOC(=O)/C=C/C(=O)NNS(=O)(=O)CCC(N)C(=O)O (configuration not stated)
inactive: [1] -6.65% | [2] 13.4% | [3] 0.5% | [4] 2.8% | [5] 6.8% | [6] 0.45%

CCCCCCCCCCCCCCCCCC(=O)c1ccc(OC)c(OC)c1
inactive: [1] -14.8% | [2] -12.8% | [3] -31.1% | [4] -37.5% | [5] -24.4% | [6] -1.25%

O=C(O)COc1ccc(C(=O)/C(SS/C(C(=O)c2ccc(OCC(=O)O)c(Cl)c2Cl)=C2\C=C(c3ccccc3Cl)SS2)=C2/C=C(c3ccccc3Cl)SS2)c(Cl)c1Cl
inactive: [1] -20.8% | [2] -29.1% | [3] -6.05% | [4] 7.05% | [5] -19.9% | [6] -27.1%

COC(=O)c1c(OC)cc2cc3c(c(O)c2c1C)C(=O)C1(O)C(=O)C=C(OC)C(OC(=O)CC(C)N)=C1C3=O (configuration not stated)
inactive: [1] 26.1% | [2] 1.05% | [3] 24.2% | [4] 25.9% | [5] 22.9% | [6] 33%

Cc1ccc(S(=O)(=O)N/N=C2\CCC3(C)C(=CCC4C3CCC3(C)C(C(C)CCCC(C)C)CCC43)C2(C)C)cc1 (configuration not stated)
inactive: [1] 0.45% | [2] -1.2% | [3] -11.2% | [4] 2.75% | [5] -7.95% | [6] -0.1%

OC(c1cc(C(F)(F)F)nc2c(Cl)cc(Cl)cc12)C1CCCCN1 (configuration not stated)
inactive: [1] 7.2% | [2] -22.4% | [3] -5% | [4] -3.4% | [5] 8.75% | [6] 22.9%

COc1ccc2nc(C)c3c(c2c1)C(=O)N(CCC[N+]1([O-])CC[N+]([O-])(CCCN2C(=O)c4c(c5cc(OC)ccc5[n+]([O-])c4C)C2=O)CC1)C3=O (configuration not stated)
inactive: [1] -0.2% | [2] -7.8% | [3] -5.65% | [4] -35.7% | [5] 2.3% | [6] 26.1%

CCCCC(O)C(C)(C)C (configuration not stated)
inactive: [1] 1.5% | [2] -8.65% | [3] 3.55% | [4] 6.55% | [5] 9.65% | [6] 7.2%

Nc1nc2ccc(Br)cc2s1
inactive: [1] 9.3% | [2] 26.6% | [3] 35.9% | [4] 11.6% | [5] 32.5% | [6] 32.4%

COC(=O)c1ccc(/C=C2\CCc3ccccc3C2=O)cc1
inactive: [1] -9.9% | [2] -9.15% | [3] -16.2% | [4] 12.5% | [5] 14.2% | [6] 11.2%

O=S(=O)(N/N=C/c1ccc(/C=N/NS(=O)(=O)c2ccccc2)cc1)c1ccccc1
inactive: [1] -6.9% | [2] -15.8% | [3] -21.3% | [4] 12.6% | [5] -7.95% | [6] 0.15%

CC(C)(C)OC(=O)CC(O)c1ccccc1 (configuration not stated)
inactive: [1] 3.8% | [2] -2.9% | [3] 3.65% | [4] -2.45% | [5] -3.7% | [6] 20.8%

CCCCCCSC#N
inactive: [1] 34.8% | [2] 13.9% | [3] -8.75% | [4] 18.1% | [5] 15.2% | [6] 7.05%

CCOC(=O)C(=O)c1cn(C)c(=O)n(C)c1=O
inactive: [1] 12.1% | [2] 2.85% | [3] 1.3% | [4] 3.8% | [5] 0.9% | [6] 10.6%

NC1c2c(Cl)sc(Cl)c2C(=O)C1O (configuration not stated)
inactive: [1] -0.8% | [2] 15.2% | [3] -10.2% | [4] -3.6% | [5] 4% | [6] -40.4%

CC1=CC(C)S(=O)(=O)C1 (configuration not stated)
inactive: [1] -38.4% | [2] -46.2% | [3] -89.1% | [4] -5.7% | [5] -57.8% | [6] -16.7%

CCOC(=O)NC(S(=O)(=O)O)S(=O)(=O)O
inactive: [1] 0.6% | [2] 9.8% | [3] -25.1% | [4] -9.8% | [5] 16.1% | [6] 18.5%

O=C(O)CCSCc1ccc(I)cc1
inactive: [1] 35.1% | [2] 35.5% | [3] 54% | [4] 34.2% | [5] 47.6% | [6] 37.3%

Clc1ccc(CNc2nc3ccccc3nc2-c2cccs2)c(Cl)c1
inactive: [1] -0.3% | [2] 16.8% | [3] 11.3% | [4] 5.25% | [5] 12.3% | [6] 18.7%

CC(=O)OCC1OC(n2c(N)c(C#N)c(-c3ccccc3)c(C#N)c2=S)C(OC(C)=O)C(OC(C)=O)C1OC(C)=O (configuration not stated)
inactive: [1] 13.4% | [2] 11.2% | [3] -21.9% | [4] -8.8% | [5] -14.7% | [6] -60.2%
